GBA activity – modulators of human glucocerebrosidase; Potency, µM; hit rate 1.1% among 48,000; P04062; purified enzyme, resorufin glucoside fluorescence (screen aimed at inhibitors), 20 min; in the data active = potency below about 15 µM; inconclusive = mostly about 16 µM to 33 µM;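 also: the screen sought inhibitors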
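Wild-type enzyme at 0.2 nM final in 50mM citric acid/KH2PO4, 10mM sodium taurocholate, 0.01% tween-20, pH 5.9, with resorufin beta-D-glucopyranoside at 30 uM final. Compounds titrated, 20 min at RT, red fluorescence read; AC50 from titration.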
TSHR agonist – activates the human thyroid stimulating hormone receptor; hit rate 0.48% among 73,000; Potency, µM (highest dose often 57.1 µM), for inactives: at the highest dose activation, most hits filed as activators; P16473; HEK293-CNG-TSHR cells (CNG channel as cAMP sensor), membrane potential dye, cAMP; active = well fitted activation curve with a large enough effect in the main read-out, with a control signal flat, not every such curve was filed as active; inconclusive = small, poorly fitted or top-dose-only effect, or a change in a side signal; inactive = no such curve, though single readings can be large or run the other way; % of control where 0% means no effect;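 also: the control signal comes from parental cells without the receptor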
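HEK 293 cells stably expressing TSHR and a cAMP-gated CNG channel; parental CNG-only cells as counterscreen. Cells preloaded 60 min with membrane potential dye plus 100 uM RO 20-1724, then compound 30 min; fluorescence read at 590 nm.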
HEK293 cAMP cs – raises cAMP in parental HEK293 cells, TSHR agonist counter-screen; parental HEK293 CNG cAMP sensor, membrane potential fluorescence; Potency, µM (top dose mostly 57.1 µM), inactives show top-dose activation, most hits filed as activators; hit rate 2.5% among 73,000; AID 938; also: % of control where 0% means no effect; nearly all actives have a fitted effect of over 55% in size
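Parental HEK 293 cells stably expressing a modified CNG channel (no TSHR) report cAMP rise as membrane depolarization. Membrane potential dye with 100 uM RO 20-1724 was loaded for 60 min at room temperature, then compound added for 30 min; fluorescence read at 590 nm.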
PK Bst – modulators of Bacillus stearothermophilus pyruvate kinase | hit rate 1.2% among 51,000 | Potency, µM | purified pyruvate kinase, luminescence ATP production; ribose 5-phosphate activator present at AC10; in the data active = potency below about 11 µM; inconclusive = mostly about 12 µM to 25 µM;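 the screen sought inhibitors and activators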;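 also: scaled between full activation by ribose 5 phosphate and full inhibition by luteolin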
FLuc inh – inhibitors of firefly luciferase. P08659. purified firefly luciferase, luminescence, 8 min. Potency, µM (doses to about 57.1 µM), for the others: top-dose activity change, negative = inhibition, actives largely listed as inhibitors. hit rate 2.2% among 72,000. AID 411; also: % is scaled to controls: 0 for no effect and ±100 for the full control effect; nearly all actives have a fitted effect of over 40% in size
Target sequence (P08659 whole entry, looked up): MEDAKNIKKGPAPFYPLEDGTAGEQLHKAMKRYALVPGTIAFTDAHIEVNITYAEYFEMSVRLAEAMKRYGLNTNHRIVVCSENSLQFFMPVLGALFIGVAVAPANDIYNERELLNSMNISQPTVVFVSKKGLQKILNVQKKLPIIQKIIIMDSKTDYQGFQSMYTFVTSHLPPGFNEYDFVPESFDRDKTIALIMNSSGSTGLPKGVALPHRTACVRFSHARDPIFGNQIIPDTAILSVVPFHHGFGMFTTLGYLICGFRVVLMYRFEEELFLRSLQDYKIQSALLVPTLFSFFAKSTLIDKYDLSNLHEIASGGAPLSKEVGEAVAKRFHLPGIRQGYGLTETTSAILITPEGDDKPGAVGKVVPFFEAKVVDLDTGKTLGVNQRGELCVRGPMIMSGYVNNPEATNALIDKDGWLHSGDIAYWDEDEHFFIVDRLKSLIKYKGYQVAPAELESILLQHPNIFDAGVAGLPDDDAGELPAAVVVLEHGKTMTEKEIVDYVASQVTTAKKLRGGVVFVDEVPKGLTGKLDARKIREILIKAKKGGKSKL
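Substrate buffer containing 10 uM ATP (pH 7.2 imidazole, Mg2+, KCl, detergent, BSA) is dispensed, compound pinned in, then luciferase/luciferin detector mix added. After 8 min at ambient temperature, light output is measured.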
* hit, by the source's call; [ ] = dose if it differs, or a comment. In the library only some 5.8% were active in any assay of this set; here they are far more common. Unless noted, calls follow the shape of the dose curve; as a rule, active = well fitted curve in the direction sought with a large enough effect; inconclusive = small, poorly fitted or top-dose-only effect, or another doubt; inactive = no such curve, though single readings can be large; an effect the other way counts as inactive or inconclusive. Potency is read from the fitted curve at half-maximal effect.

`CCN(C(=O)CN1CCCc2ccccc21)c1c(N)n(Cc2ccccc2)c(=O)[nH]c1=O` gave GBA activity >77, TSHR agonist 8%, HEK293 cAMP cs 0%, PK Bst >57 and FLuc inh 0%.
For COC(=O)c1cc(-c2cccc(OC)c2)on1 the results were GBA activity >77, TSHR agonist 18%, HEK293 cAMP cs 24% and FLuc inh -23%.
CCOC(=O)c1ccc2nc(NC(=O)c3ccco3)sc2c1 was read as GBA activity inconclusive, TSHR agonist -8%, HEK293 cAMP cs -10%, PK Bst inactive and FLuc inh 16µM*.
CCCCn1c(CN(Cc2ccccc2)Cc2ccccc2)nc2c1c(=O)n(C)c(=O)n2C was read as GBA activity >77, TSHR agonist inconclusive, HEK293 cAMP cs inconclusive, PK Bst >57 and FLuc inh -3%.
Cc1cc(/C=c2/sc3nc4ccccc4n3c2=O)c(C)n1-c1ccccn1 was read as PK Bst 0.84* and FLuc inh 0.5µM*.
Screening O=C(Nc1ccc(N2CCN(C(=O)c3ccccc3)CC2)c(Cl)c1)c1ccc(Br)o1 returned PK Bst >26 and FLuc inh -1%[25.5 µM].
O=C(O)c1cc(-c2ccccc2)c(N2CCOCC2)s1 was read as GBA activity >77, TSHR agonist 12%, HEK293 cAMP cs 12%, PK Bst >57 and FLuc inh 0%.
`Clc1ccc(CSC2=NCCN2)cc1Cl` gave TSHR agonist -4%[11.4 µM], HEK293 cAMP cs 0%[11.4 µM] and FLuc inh 1%[11.4 µM].
Screening CC1CC(C)CN(c2oc(-c3ccco3)nc2C#N)C1 (stereo not given) returned GBA activity >77, TSHR agonist inconclusive, HEK293 cAMP cs 16µM*, PK Bst >57 and FLuc inh 1%.
For CC1=C(C(=O)OCc2ccccc2)C(c2ccc(C(C)(C)C)cc2)NC(=O)N1CCCCCC(=O)O (stereo not given) the results were TSHR agonist inconclusive and HEK293 cAMP cs 20µM*.
COc1ccc(Br)cc1CNC(=O)C1CCCN(S(C)(=O)=O)C1 (stereo not given) was read as GBA activity >77, TSHR agonist -24%, HEK293 cAMP cs -17%, PK Bst 5.4* and FLuc inh 10µM*.
CCN1CCN(Cc2ccc(NC(=O)Nc3ccc(OC)cc3)cc2)CC1 was read as TSHR agonist 2%, HEK293 cAMP cs 5% and FLuc inh -15%.
CCOC(=O)c1sc(NC(=O)CSc2nncs2)c(C(=O)OCC)c1C was read as GBA activity 9.6*, TSHR agonist inconclusive, HEK293 cAMP cs 25µM*, PK Bst >57 and FLuc inh -36%.
`Cc1ccc(-n2ncc3c(NCCCOC(C)C)ncnc32)c(C)c1` gave PK Bst >11 and FLuc inh -2%[25.5 µM].
For Cc1ccccc1-c1nccc(NCc2cccnc2)n1 the results were TSHR agonist 12%, HEK293 cAMP cs 16% and FLuc inh 0%[2.29 µM].
For Cc1ccc(Cn2nnc3c(=O)[nH]c(C4CCN(S(=O)(=O)c5ccc(F)cc5)CC4)nc32)cc1 the results were GBA activity 5.5*, TSHR agonist 7%, HEK293 cAMP cs -7%, PK Bst >57 and FLuc inh 0%.
`O=C1OC(C2=CCCCC2)=NC12CC2` gave TSHR agonist 3%[11.4 µM] and HEK293 cAMP cs 5%[11.4 µM].
Screening CC(C)n1c(-c2ccc(N(C)C)cc2)nc2ccccc21 returned GBA activity >77, TSHR agonist 22%, HEK293 cAMP cs 14% and FLuc inh 13µM*.
c1cncc(CNc2ncncc2-c2ccc3c(c2)OCO3)c1 was read as TSHR agonist inconclusive, HEK293 cAMP cs inconclusive and FLuc inh 2%[2.29 µM].
`CCCCN1C(=O)/C(=C2\SC(N3CCCCC3)=NC2=O)c2ccccc21` gave TSHR agonist -10%, HEK293 cAMP cs -13% and FLuc inh 7.9µM*.
For COc1ccccc1C(=O)Nc1cccc(-c2cn3ccsc3n2)c1 the results were GBA activity >77, TSHR agonist 14%, HEK293 cAMP cs 7%, PK Bst inconclusive and FLuc inh 13µM*.
COc1ccccc1N1CCN(S(=O)(=O)c2cccc3nsnc23)CC1 was read as GBA activity >77, TSHR agonist 1%, HEK293 cAMP cs 15%, PK Bst 7.4* and FLuc inh 1%.
`Cc1c(O)nc(SC2CC(=O)N(c3ccccc3)C2=O)[nH]c1=O` (stereo not given) gave GBA activity >77, TSHR agonist -3%, HEK293 cAMP cs 12%, PK Bst >57 and FLuc inh -1%.
Screening COc1ccc(NC(=O)Nc2cccc(C)n2)cc1 returned TSHR agonist inconclusive, HEK293 cAMP cs inconclusive and FLuc inh 16µM*.
O=C1/C(=C/Nc2ccc3c(c2)OCO3)CCc2ccccc21 was read as TSHR agonist -16%, HEK293 cAMP cs -3% and FLuc inh 0.63µM*.
For COc1ccc(-c2cn3c4c(sc3n2)CCCC4)cc1 the results were GBA activity >77, TSHR agonist 16%, HEK293 cAMP cs 13%, PK Bst 0.54* and FLuc inh 0.63µM*.
`O=C(Oc1ccccc1)N1CCC2(CC1)CCN(c1ccncc1)CC2` gave TSHR agonist inconclusive, HEK293 cAMP cs 7.9µM* and FLuc inh 1%[11.4 µM].
Screening Cc1nc2cnc(N(C)C)nc2n(-c2ccccc2)c1=O returned TSHR agonist 6%, HEK293 cAMP cs 16% and FLuc inh 1%[11.4 µM].
For C=C(C)COc1ccc2c(c1)CCC1C2CC[C@]2(C)C(=O)/C(=N/O)CC12 (stereo not given in full) the results were TSHR agonist -2%[11.4 µM], HEK293 cAMP cs 2%[11.4 µM] and FLuc inh 3%[11.4 µM].
`Nc1nnnn1/N=C/c1ccccn1` gave PK Bst >26 and FLuc inh -2%[25.5 µM].
O=c1c(-c2ccccc2)nc2cnc(N3CCOCC3)nc2n1-c1ccccc1 was read as TSHR agonist 5%, HEK293 cAMP cs 10% and FLuc inh -1%[11.4 µM].
